Assay outcomes as filed in PubChem BioAssay.
A selection: hits, their analogues and other compounds. The true share with any hit is near 8.1%.
NOMO-1 viab: NOMO-1 AML cell viability reduction, primary screen, STK33 inhibitor project, CellTiter-Glo luminescence; NOMO-1 AML viability, 72 h; inhibition, % (no concentration beside the values); 37,000 tested, 7.5% active; in the data active = inhibition above about 80%; inconclusive = no clear call, values can overlap the other calls
PD-1 reversal: activators reversing PD-1 mediated T-cell inhibition, primary screen, luminescence, primary human CD4 T cells, PD-L1 beads. CellTiter-Glo 96 h. AID 2316, 2010. activation, % (no concentration beside the values). 29,000 tested, under 10 active; call rule not given here;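 note: 0% = median vehicle wells and 100% = positive control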
MITF inhib: inhibitors of MITF, primary screen, MITF inhibitor project, cell-based, luminescence | TRPM1 promoter luciferase, 24 h | inhibition, % (test concentration not listed) | 37,000 tested, 0.28% active; in the data active = inhibition above about 85%; inconclusive = no clear call, values can overlap the other calls; inactive = below about 68%;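 note: human melanocyte line stably carrying TRPM1 promoter luciferase reporter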
Hedgehog inh: Hedgehog pathway signaling inhibitors, primary screen, luminescence, Shh-LIGHT2 cells, Gli-luciferase | Shh-LIGHT2 Gli-luciferase reporter, 30 h | inhibition, % (concentration not given with the values) | 22,000 tested, 2.1% active | AID 2313, 2010;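 active = mean inhibition across valid replicates above about 65%, limit read from the data; inconclusive = mean under the limit, yet half or more replicates past it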;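 note: pathway switched on by Shh-conditioned medium diluted 1 in 25 in low serum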
* = called active by the depositor; u = inconclusive; x = no result given.

SMILES | NOMO-1 viab | PD-1 reversal | MITF inhib | Hedgehog inh
C[C@]12CC[C@H]3[C@@H](CC[C@]4(O)C[C@@H](O)CC[C@]34C=O)[C@@]1(O)CC[C@@H]2C1=CC(=O)OC1 | 115* | x | 32 | -40
O=C1NC(=O)N(c2ccccc2)C(=O)/C1=C/c1ccco1 | 136* | -3 | 3 | x
CC(C)c1cc2c(cc1O)[C@@]1(C)C[C@@H](O)CC(C)(C)C1CC2 (some centres undefined) | 103* | -1 | -4 | -21
C[C@@H]1O[C@@H](OC2CCC3(C)C4CCC5(C)C(C6=CC(=O)OC6)CCC5(O)C4CC[C@H]3C2)[C@H](O)[C@H](O)[C@H]1O (some centres undefined) | 109* | -16 | 2 | 18
CCc1cccc(CC)c1N(COC)C(=O)CCl | 50 | x | 26 | 11
Cc1ccccc1NC1=NCC(C)(C)S1 | -3 | 1 | -22 | 23
O=C(c1ccccc1)N1CC2CC(C1)c1cccc(=O)n1C2 (centres undefined) | 16 | -1 | 5 | 19
CN1C(=O)c2ccccc2NC(=O)[C@]12O[C@@H]2c1ccccc1 | 4 | 0 | -6 | -21
CO[C@H]1[C@H](O)[C@@H](O[C@H]2CC[C@]3(C=O)C4CC[C@]5(C)[C@@H](C6=CC(=O)OC6)CC[C@]5(O)C4CC[C@@H]3C2)O[C@@H](C)[C@@H]1O (some centres undefined) | 112* | x | 29 | -53
CN1CCc2cc(O)cc3c2[C@H]1Cc1ccc(O)c(O)c1-3 | 105* | x | -18 | 31
COc1ccc2c(c1O)-c1c3c(cc4c1C(C2)N(C)CC4)OCO3 (centres undefined) | x | x | x | 5
C/C=C1/CN2C3Cc4c([nH]c5ccc(O)cc45)C2(O)CC1C3CO (centres undefined) | 20 | 1 | 1 | 12
CO[C@H]1C[C@H](OC2CCC3(C)C4CCC5(C)C(C6=CC(=O)OC6)CC(OC(C)=O)C5(O)C4CC[C@H]3C2)O[C@@H](C)[C@@H]1O (some centres undefined) | 109* | -16 | 10 | -3
COC[C@H]([C@@H](O)[C@@H](O)C(=O)NCC[C@@H](C)c1nc(/C=C/C[C@H]2OC3(C[C@H](O)[C@H]2C)OC([C@@H](C[C@@H](O)[C@@H](C)[C@@H](O)[C@@H](C)/C=C(C)/C(C)=C/C=C/C(C)=C\C#N)OC)[C@@H](OP(=O)(O)O)C3(C)C)co1)N(C)C (some centres undefined) | 139* | -42 | 65 | 105*
C=CCN1C(=O)/C(=C/c2cc(C)n(-c3ccccn3)c2C)C(=O)NC1=S | 111* | 0 | -11 | -9
c1ccc(C2CC2)c(OCC2=NCCN2)c1 | 6 | x | 5 | -29
COC(=O)[C@@]1(O)C[C@@H]2O[C@@]1(C)n1c3ccccc3c3c4c(c5c6ccccc6n2c5c31)C(=O)NC4 | 124* | 6 | 28 | 60
CCCN1CCC[C@@H]2Cc3nc(N)ncc3C[C@H]21 | 18 | x | 3 | -15
FC(F)(F)c1ccc2c(c1)N(CCCN1CCN(CCCl)CC1)c1ccccc1S2 | 99* | -8 | 18 | 66*
C[C@H]1OC(O[C@H]2[C@@H](O)CC(O[C@H]3[C@@H](O)C[C@H](O[C@H]4CC[C@]5(C)C6CC[C@]7(C)[C@@H](C8=CC(=O)OC8)[C@@H](O)C[C@]7(O)[C@@H]6CC[C@@H]5C4)O[C@@H]3C)O[C@@H]2C)C[C@H](O)C1O (some centres undefined) | 107* | x | 23 | -4
CCN1C[C@]2(C)CC[C@H](O)[C@@]34C2[C@H](OC)C([C@@H]13)[C@@]1(O)C[C@H](OC)[C@H]2C[C@@H]4[C@@H]1[C@H]2O | 107* | -9 | 26 | -4
C/C(CC(c1ccccc1)c1c(O)c2ccccc2oc1=O)=N/O (centres undefined) | -8 | 2 | 3 | x
CCc1nc2ccccc2c(=O)n1-c1ccccc1Cl | 104* | 1 | 25 | -32
Oc1ccc(C2(c3ccc(O)cc3)CCCCC2)cc1 | 27 | 0 | 11 | -22
COC1CC(OC2C(C)OC(OC3C(C)OC(OC4C(C)OC(O[C@H]5CC[C@@]6(C)C(=CC[C@]7(O)C6CC(OC(=O)c6ccccc6)[C@@]6(C)[C@]7(O)CC[C@@]6(O)C(C)=O)C5)CC4OC)CC3OC)CC2OC)OC(C)C1O (some centres undefined) | 120* | -4 | 35 | -48
SMILES | NOMO-1 viab | PD-1 reversal | MITF inhib | Hedgehog inh
C[C@]12CCC(=O)C=C1CC[C@@H]1[C@@H]2C(=O)C[C@]2(C)C(=O)CC[C@@H]12 | 17 | 2 | 4 | -23
CO[C@H]1[C@H](O)[C@H](O[C@H]2CC[C@]3(C)C4CC[C@]5(C)[C@H](C6=CC(=O)OC6)CC[C@]5(O)C4CC[C@@H]3C2)O[C@@H](C)[C@@H]1O (some centres undefined) | 123* | -35 | 31 | -5
CCCN1CCc2cc(O)cc3c2[C@H]1Cc1ccc(O)c(O)c1-3 | 109* | x | -7 | 41
c1ccc2c(c1)cc1ccc3cccc4ccc2c1c34 | 28 | x | -17 | 22
C=C1C(=O)O[C@@H]2/C=C(/C)CC/C=C(/C)C[C@@H](OC(=O)/C(=C/CO)CO)C12 (some centres undefined) | 119* | -7 | 39 | 32
COc1ccc2c(c1)/C(=C/c1cnc[nH]1)C(=O)N2 | 98* | 20 | 30 | 3
C=C1[C@@H](C)[C@H]2[C@H](Cc3ccccc3)NC(=O)[C@]23[C@H](OC(C)=O)C=C[C@](C)(O)C(=O)[C@@H](C)C/C=C/[C@H]3[C@@H]1O | 114* | x | 57 | 73*
Cc1ccc(C(C)C)cc1OP1(=O)COc2ccccc2OC1 | 32 | 0 | -13 | -5
CCOCN(C(=O)CCl)c1c(C)cccc1CC | 109* | x | 99* | 80*
N#CC(C#N)=NNc1ccc(OC(F)(F)F)cc1 | 141* | -50 | 67 | 82*
CC(=O)OC1CN2CCC1CC2 (centres undefined) | -11 | x | -13 | 20
COc1cc2c(cc1OC)-c1c(oc3c4c(ccc3c1=O)OC(C(C)C)C4)CO2 (centres undefined) | 13 | x | -6 | -11
C=C[C@H]1CN2CC[C@H]1C[C@@H]2[C@H](O)c1ccnc2ccccc12 | -29 | x | -13 | -10
CC(C)(C)C(=O)c1cn(CC(=O)NCc2ccco2)c2ccccc12 | 10 | -1 | -72 | x
O=C1NC(=O)C(=C/C=C/c2ccccc2)C(=O)N1 | 113* | -9 | 87* | u
C=C1CC[C@]2(O)[C@]3(C)C[C@@]4(O)O[C@@]2([C@@H]1O)[C@]1(O)[C@@]3(O)[C@H]([C@H](OO)c2ccc[nH]2)[C@](C)(C(C)C)[C@@]14C | -5 | 2 | -2 | 13
C[C@@H]1O[C@@H](O[C@H]2C[C@@H](O)[C@]3(CO)[C@H]4[C@H](O)C[C@]5(C)[C@@H](C6=CC(=O)OC6)CC[C@]5(O)[C@@H]4CC[C@]3(O)C2)[C@H](O)[C@H](O)[C@H]1O | 119* | x | 41 | -70
